# Values without a mark were called inactive. For some assays here: Measured potencies and affinities stand elsewhere. The source made the active and inactive calls. Unless noted, the rule behind the calls is not given here.
# Legend:
# [1] = antimalarial activity against Dd2 strain (AID 2302;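 active = growth inhibition above 50% at the single 2 µM test dose, taken to imply half-maximal potency below 2 µM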;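 note: 0% = DMSO untreated growth and 100% = chloroquine plus artemisinin killed control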); conditions: P. falciparum Dd2 in RBCs, LDH growth readout, 72 h; at 2 µM; stronger effect = higher value
# [2] = human hepatoma cell viability loss – ATP luminescence, cytotoxicity control for P. falciparum antimalarial project, primary screen (AID 2303;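 active = inhibition above 50%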;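 note: 0% = DMSO wells and 100% = digitonin-killed cells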); conditions: HepG2 viability, 24-48 h, at 10 µM, stronger effect = higher value
# [3] = target: L-lactate dehydrogenase (Plasmodium falciparum (isolate CDC / Honduras)) (UniProt Q27743); assay: PfLDH activity inhibition – cell lysate, 3D7 strain, counter-screen for P. falciparum growth inhibition project (AID 2304);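 note: 0% = vehicle and 100% = reference inhibitor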; conditions: P. falciparum 3D7 crude extract, LDH APAD/NBT absorbance; at 2 µM; stronger effect = higher value
# [4] = inhibition of 3D7 malaria parasite growth – strain 3D7 (AID 2306);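 note: 0% = DMSO wells and 100% = chloroquine plus artemisinin control wells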; conditions: P. falciparum 3D7 erythrocytic growth, LDH absorbance, 72 h; at 2 µM; stronger effect = higher value
# [5] = target: Calcium-dependent protein kinase 1 (Plasmodium falciparum (isolate 3D7)) (UniProt P62344); assay: PfCDPK1 kinase inhibitors, biochemical, TCAMS library (AID 1159585; cut-off not given, nearly all actives have IC50 up to about 0.98 µM;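 note: inhibitors leave more ATP so luminescence rises with inhibition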); conditions: recombinant PfCDPK1, Kinase-Glo ATP depletion luminescence
# [6] = target: Plasmodium falciparum protein kinase 6 (PK6, PF3D7_1337100) (UniProt Q8IDW1); assay: PfPK6 kinase inhibitors, biochemical, TCAMS library (AID 1159586); conditions: recombinant PfPK6, Kinase-Glo ATP depletion luminescence
# [7] = target: Protein kinase 7 (PK7), Plasmodium falciparum 3D7 (PF3D7_0213400) (UniProt Q7YTF7); assay: inhibition of Plasmodium PK7 catalytic activity – biochemical, TCAMS antimalarial set, Kinase-Glo luminescence (AID 1159587); conditions: recombinant PfPK7, Kinase-Glo ATP depletion luminescence
# [8] = target: Calcium-dependent protein kinase 4 (Plasmodium falciparum (isolate 3D7)) (UniProt Q8IBS5); assay: PfCDPK4 kinase inhibitors, biochemical, TCAMS library (AID 1159588; cut-off not given, nearly all actives have IC50 up to about 0.91 µM); conditions: recombinant PfCDPK4, Kinase-Glo ATP depletion luminescence
# Chain of Calcium-dependent protein kinase 4 (Plasmodium falciparum (isolate 3D7)) (Q8IBS5 whole entry, looked up): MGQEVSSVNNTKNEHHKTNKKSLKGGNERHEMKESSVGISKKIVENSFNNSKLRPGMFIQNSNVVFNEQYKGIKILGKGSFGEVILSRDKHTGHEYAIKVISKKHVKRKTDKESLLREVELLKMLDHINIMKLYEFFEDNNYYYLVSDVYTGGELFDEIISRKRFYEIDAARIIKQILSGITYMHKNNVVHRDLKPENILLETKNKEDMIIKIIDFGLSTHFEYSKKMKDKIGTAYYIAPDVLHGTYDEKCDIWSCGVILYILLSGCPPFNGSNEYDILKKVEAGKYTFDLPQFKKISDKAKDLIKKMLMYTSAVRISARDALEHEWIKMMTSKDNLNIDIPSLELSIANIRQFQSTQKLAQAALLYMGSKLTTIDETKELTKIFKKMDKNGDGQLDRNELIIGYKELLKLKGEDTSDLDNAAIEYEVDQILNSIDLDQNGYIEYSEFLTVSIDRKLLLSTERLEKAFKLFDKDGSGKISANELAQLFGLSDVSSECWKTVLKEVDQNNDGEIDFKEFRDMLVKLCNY
# Chain of Calcium-dependent protein kinase 1 (Plasmodium falciparum (isolate 3D7)) (P62344 whole entry, looked up): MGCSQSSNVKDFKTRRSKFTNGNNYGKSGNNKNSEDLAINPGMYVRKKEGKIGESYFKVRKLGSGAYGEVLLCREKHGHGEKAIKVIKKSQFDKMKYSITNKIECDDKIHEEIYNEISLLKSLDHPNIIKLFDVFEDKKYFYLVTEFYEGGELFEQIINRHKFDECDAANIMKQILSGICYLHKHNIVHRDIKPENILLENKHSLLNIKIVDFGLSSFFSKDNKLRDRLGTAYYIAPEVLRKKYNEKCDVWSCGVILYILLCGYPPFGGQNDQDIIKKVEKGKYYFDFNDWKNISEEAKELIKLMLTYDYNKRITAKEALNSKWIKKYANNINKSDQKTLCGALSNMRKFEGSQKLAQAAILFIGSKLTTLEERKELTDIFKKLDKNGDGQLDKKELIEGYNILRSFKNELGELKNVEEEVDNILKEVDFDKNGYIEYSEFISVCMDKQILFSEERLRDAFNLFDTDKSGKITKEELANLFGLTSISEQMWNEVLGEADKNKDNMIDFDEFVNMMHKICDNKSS
# Chain of Protein kinase 7 (PK7), Plasmodium falciparum 3D7 (PF3D7_0213400) (Q7YTF7 1-343): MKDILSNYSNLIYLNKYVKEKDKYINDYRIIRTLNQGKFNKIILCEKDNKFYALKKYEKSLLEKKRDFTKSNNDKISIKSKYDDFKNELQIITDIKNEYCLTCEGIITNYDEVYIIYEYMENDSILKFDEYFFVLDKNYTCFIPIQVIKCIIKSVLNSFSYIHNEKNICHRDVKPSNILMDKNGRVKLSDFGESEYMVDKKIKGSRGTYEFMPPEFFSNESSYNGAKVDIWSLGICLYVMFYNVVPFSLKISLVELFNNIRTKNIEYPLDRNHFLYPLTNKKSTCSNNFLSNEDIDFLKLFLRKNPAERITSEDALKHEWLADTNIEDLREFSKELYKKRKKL
# Chain of L-lactate dehydrogenase (Plasmodium falciparum (isolate CDC / Honduras)) (Q27743 whole entry, looked up): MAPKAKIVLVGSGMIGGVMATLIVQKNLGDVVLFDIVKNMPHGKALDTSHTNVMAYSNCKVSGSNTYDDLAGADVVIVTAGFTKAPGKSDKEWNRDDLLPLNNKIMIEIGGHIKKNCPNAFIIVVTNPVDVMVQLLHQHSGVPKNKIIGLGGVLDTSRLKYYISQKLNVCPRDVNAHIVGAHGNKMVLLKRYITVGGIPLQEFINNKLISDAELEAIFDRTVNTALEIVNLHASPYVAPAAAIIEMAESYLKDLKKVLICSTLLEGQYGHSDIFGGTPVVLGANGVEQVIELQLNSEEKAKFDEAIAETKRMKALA
# Chain of Plasmodium falciparum protein kinase 6 (PK6, PF3D7_1337100) (Q8IDW1 1-305): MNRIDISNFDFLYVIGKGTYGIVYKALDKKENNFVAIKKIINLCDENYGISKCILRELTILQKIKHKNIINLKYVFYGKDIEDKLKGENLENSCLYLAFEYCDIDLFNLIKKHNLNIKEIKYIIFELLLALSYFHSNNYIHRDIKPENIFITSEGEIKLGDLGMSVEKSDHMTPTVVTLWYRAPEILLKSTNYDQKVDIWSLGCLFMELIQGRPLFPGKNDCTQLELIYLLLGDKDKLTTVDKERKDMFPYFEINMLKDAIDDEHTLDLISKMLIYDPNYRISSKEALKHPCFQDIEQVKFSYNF
Structure (SMILES),growth inhibition [1],inhibition [2],inhibition [3] [%],growth inhibition [4],outcome [5],outcome [6],outcome [7],outcome [8]
COc1cc(Cc2cnc(N)nc2N)cc(OCCCCC2NC(=O)NC2=O)c1OC (stereo not given),-1%,2%,-3,94% (active),inactive,inactive,inactive,inactive
CCOc1ccccc1NC(=O)Nc1ccc2c(c1)CCN(C1CCC1)CC2,2%,15%,-3,88% (active),inactive,inactive,inactive,inactive
Cc1cccnc1CNc1nccc2c(C)c(C)[nH]c12,28%,27%,0,100% (active),inactive,inactive,inactive,inactive
NC(=O)C1CCN(Cc2cccc(-c3cccc(-c4nc5ccc(F)cc5[nH]4)c3)c2)CC1,7%,15%,3,100% (active),inactive,inactive,inactive,inactive
CCN(CC)CCOc1ccc(N(Cc2ccc(C(C)(C)C)cc2)C(=O)c2ccc(Cc3ccccc3)cc2)cc1OC,73% (active),5%,0,99% (active),inactive,inactive,inactive,inactive
COc1cccc(C(=O)NCc2cccs2)c1Oc1ccccc1,4%,-6%,-4,98% (active),inactive,inactive,inactive,inactive
NC(N)=Nc1nc(-c2ccc(NC(=O)Nc3cccc(-c4csc(N=C(N)N)n4)c3)cc2)cs1,80% (active),-9%,3,94% (active),inactive,inactive,inactive,inactive
NC(N)=NCC=C(c1ccccc1)c1ccccc1,83% (active),9%,1,94% (active),inactive,inactive,inactive,inactive
CCOc1c(CNCCCNc2cc(=O)c3ccccc3[nH]2)cc(I)cc1C(C)(C)C,89% (active),17%,-4,102% (active),inactive,inactive,inactive,inactive
CCCCCN1CCCN(Cc2cccc(NC(=O)c3ccc(-c4ccccc4)cc3)c2)CC1,15%,23%,6,95% (active),inactive,inactive,inactive,inactive
O=S(=O)(c1ccc2cc[nH]c2c1)N1CCC[C@@H]1CCN1CCC(c2c[nH]c3cnccc23)CC1,0%,13%,0,95% (active),inactive,inactive,inactive,inactive
Cc1ccc2sc(N3CCN(C(=O)c4ccc([N+](=O)[O-])o4)CC3)nc2c1C,86% (active),-7%,5,90% (active),inactive,inactive,inactive,inactive
Cc1cccc(NC(c2cccs2)c2c(NC(=O)c3ccccc3)sc(C)c2C)n1 (stereo not given),80% (active),-8%,1,88% (active),inactive,inactive,inactive,inactive
O=C(Nc1cccc(-c2nc3ccccc3[nH]2)c1)c1cccc(NC(=O)c2ccco2)c1,45%,9%,0,91% (active),inactive,inactive,inactive,inactive
O=C(Nc1ccncc1)c1cc(C(=O)Nc2ccncc2)cc([N+](=O)[O-])c1,50% (active),1%,-3,100% (active),inactive,inactive,inactive,inactive
CCCCc1ccc(C(=O)NC2CCN(C[C@H](O)c3ccnc4ccc(OC)cc34)CC2)cc1,22%,24%,-1,91% (active),inactive,inactive,inactive,inactive
CN1CCCC(COc2cc3c(cc2Br)CCN3C(=O)Nc2ccc(-c3ccncc3)c(Cl)c2)C1 (stereo not given),96% (active),99% (active),-2,100% (active),inactive,inactive,inactive,inactive
O=C(NC1CCN(CCN2CCC(c3cn(CCO)c4ccccc34)CC2)CC1)c1ccc(-c2ccc(C(F)(F)F)cc2)cc1,54% (active),30%,-1,98% (active),inactive,inactive,inactive,inactive
CCOC(=O)CCCCOc1c(OC)cc(Cc2cnc(N)nc2N)cc1OC,0%,-8%,5,95% (active),inactive,inactive,inactive,inactive
O=S(=O)(c1ccccc1)n1ccc2cc(Nc3ncnc4cc(C#C[C@H]5CCCN5)sc34)ccc21,56% (active),50% (active),-3,85% (active),inactive,inactive,inactive,inactive

Structure (SMILES),growth inhibition [1],inhibition [2],inhibition [3] [%],growth inhibition [4],outcome [5],outcome [6],outcome [7],outcome [8]
COc1cc(NC(=O)N2CCc3cc(OC)c(OCCN4CCCCC4)cc32)cc(C(F)(F)F)c1,10%,9%,-3,93% (active),inactive,inactive,inactive,inactive
O=C1CCCN1CCCNCc1cccc(-c2ccc(-c3nc4ccc(C(F)(F)F)cc4[nH]3)cc2)c1,96% (active),15%,-3,101% (active),inactive,inactive,inactive,inactive
COc1nc(NCC(C)C)nc(Oc2ccc(=O)n(Cc3ccccc3)n2)n1,93% (active),1%,5,97% (active),inactive,inactive,inactive,inactive
Cc1cc(-c2ccc(NC(=O)N3CCc4cc(Br)c(N5CCN(C)CC5)cc43)cc2)cc(C)n1,4%,29%,-2,92% (active),inactive,inactive,inactive,inactive
O=C(/C=C/c1ccc(Cl)c(Cl)c1)NCCCCCN1CCC(NC(=O)c2ccc([N+](=O)[O-])cc2)CC1,6%,36%,-2,100% (active),inactive,inactive,inactive,inactive
COc1ccccc1C1CCN(C2CCC(NC(=O)/C=C/c3cc(C(F)(F)F)cc(C(F)(F)F)c3)CC2)CC1 (stereo not given),21%,31%,-4,92% (active),inactive,inactive,inactive,inactive
COc1ccc(N2CCN(CCCCNC(=O)c3ccc(NC(=O)c4ccc(OC(F)(F)F)cc4)cc3)CC2)c(OC)c1,90% (active),36%,5,101% (active),inactive,inactive,inactive,inactive
O=S(=O)(c1ccc(OCc2ccc(Cl)cc2)cc1)c1cc2c(c(-c3ccc(F)cc3)c1)CCN(CC1CC1)CC2,14%,-5%,-5,84% (active),inactive,inactive,inactive,inactive
Cc1cccc(NC(=O)NCc2ccccc2)n1,2%,14%,-2,97% (active),inactive,inactive,inactive,inactive
COc1ccc2ncc(F)c(CCN3CC[C@@H](CNCc4nc5c(cc4C)SCC(=O)N5)C3)c2n1,42%,14%,1,91% (active),inactive,inactive,inactive,inactive
CCCN(Cc1ccc(C)cc1)Cc1cc(=O)c2cc(Cl)ccc2[nH]1,91% (active),51% (active),4,86% (active),inactive,inactive,inactive,inactive
CC(C)(C)C(=O)Nc1ccc(N2CCN(C(c3ccccc3)c3ccccc3)CC2)c(Cl)c1,94% (active),-13%,0,92% (active),inactive,inactive,inactive,inactive
Nc1ccc(-c2nc3ccc(Oc4ccc5nc(-c6ccc(N)cc6)[nH]c5c4)cc3[nH]2)cc1,99% (active),18%,7,100% (active),inactive,inactive,inactive,inactive
O=S(=O)(NCCN1CCCC1)c1ccc(-c2ccc(CNC3Cc4ccccc4C3)cc2)s1,97% (active),47%,-2,100% (active),inactive,inactive,inactive,inactive
CC(=O)c1ccccc1C(=O)N1CCOc2ccc(C(O)C(c3ccccc3)c3ccccc3)cc2C1 (stereo not given),98% (active),10%,3,96% (active),inactive,inactive,inactive,inactive
Clc1cccc(CNC2CCN(CC3CCCCC3)CC2)c1,24%,4%,-2,97% (active),inactive,inactive,inactive,inactive
COc1c(C2CCN(CCCCNC(=O)c3ccc(-c4ccc(Cl)cc4)c(OCC(N)=O)c3)CC2)ccc2c1CCCC2,11%,43%,3,97% (active),inactive,inactive,inactive,inactive
COc1cccc(C2CCN(CCN3CCC(NC(=O)c4ccc(-c5ccc(C#N)cc5)cc4)CC3)CC2)c1,47%,28%,6,98% (active),inactive,inactive,inactive,inactive
CCCN(CCC)C(=O)c1cc(-c2cccc(C)c2)nc2ccccc12,59% (active),17%,-6,86% (active),inactive,inactive,inactive,inactive
CCN(CC)CCCC(C)Nc1c(-c2ccc(C)cc2)cnc2ccccc12 (stereo not given),65% (active),8%,1,85% (active),inactive,inactive,inactive,inactive

# — PubChem BioAssay
